Hits are enriched below; roughly 2.8% of the tested compounds scored in any of these assays.
HIF-2a block: HIF-2a inhibition | inhibition, % at 18.8 µM | 786-0 RCC cells HIF-2a reporter, luciferase luminescence, overnight | actives 0.72% (n = 360,000) | AID 624352;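 active means inhibition of the luminescence signal of 40% or more relative to plate controls, in a single-dose primary screen at 18.75 µM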
Peg3 promoter: reduces Peg3 promoter-driven luciferase expression in HeLa; HeLa PEG-Prom luciferase reporter, luminescence, overnight; inhibition, % at 20 µM; actives 1.7% (n = 360,000);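 active means inhibition of at least 50% at 20 µM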
KKLEB cytotox: CF airway cell cytotoxicity counter-screen; KKLEB CF airway cells viability, ATPlite luminescence, overnight; active compounds read low; cells stimulated with P. aeruginosa culture filtrate; actives 0.36% (n = 360,000); activity change (cytotoxicity), % at 5 µM;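 active means corrected activity change at or below -50% at 5 µM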
CF NFkB inh: cystic fibrosis NF-kB activation inhibition. KKLEB NF-kB-GFP reporter, PAF-induced, GFP fluorescence overnight. AID 588850. inhibition, % at 5 µM. actives 0.86% (n = 360,000);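 active means at least 50% inhibition at 5 µM, scaled per plate between neutral and stimulator controls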;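 further: PAF is a Pseudomonas aeruginosa culture filtrate used as stimulus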
TRPM1 prom inh: MITF TRPM1 promoter inhibition in SK-MEL-5 cells | AID 488899 | SK-MEL-5 TRPM1 promoter luciferase, 24 h | actives 0.83% (n = 330,000) | inhibition, % at 12.5 µM;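 active means mean inhibition across replicates of 60% or more, whatever share of single replicates reaches that level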
Shn3 inh set2: Schnurri-3 reporter inhibition in Clone20 osteoblasts. Clone20 osteoblast Shn3 3'UTR firefly luciferase, 24 h. inhibition, % at 12.5 µM. AID 588674. actives 0.52% (n = 360,000);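 active means mean inhibition of at least 75% with every replicate also reaching 75%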
Mdm2-MdmX confirm: Mdm2/MdmX (human) interaction inhibition, confirmed. shares compounds with HIF-2a block. SaOS-2 split-luciferase Mdm2/MdmX complementation, luminescence. inhibition, % at 8 µM. actives 99% (n = 740);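 active means mean inhibition of the luminescence signal across two replicates at or above 26 percent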
Target sequence (O15151 whole entry, looked up): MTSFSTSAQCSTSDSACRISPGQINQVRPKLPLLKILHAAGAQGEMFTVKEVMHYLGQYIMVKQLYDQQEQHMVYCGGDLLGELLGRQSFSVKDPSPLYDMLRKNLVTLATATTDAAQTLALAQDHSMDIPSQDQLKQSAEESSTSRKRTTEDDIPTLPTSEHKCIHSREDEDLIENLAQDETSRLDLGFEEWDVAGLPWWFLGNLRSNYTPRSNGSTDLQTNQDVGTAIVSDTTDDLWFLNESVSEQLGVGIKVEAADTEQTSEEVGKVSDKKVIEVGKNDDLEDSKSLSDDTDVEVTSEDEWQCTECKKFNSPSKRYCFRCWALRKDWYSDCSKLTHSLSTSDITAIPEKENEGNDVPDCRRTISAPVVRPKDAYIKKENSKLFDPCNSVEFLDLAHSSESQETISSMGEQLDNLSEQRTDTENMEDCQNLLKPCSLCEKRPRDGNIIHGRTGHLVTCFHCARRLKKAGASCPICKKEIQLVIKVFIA
Target sequence (Q00987 whole entry, looked up): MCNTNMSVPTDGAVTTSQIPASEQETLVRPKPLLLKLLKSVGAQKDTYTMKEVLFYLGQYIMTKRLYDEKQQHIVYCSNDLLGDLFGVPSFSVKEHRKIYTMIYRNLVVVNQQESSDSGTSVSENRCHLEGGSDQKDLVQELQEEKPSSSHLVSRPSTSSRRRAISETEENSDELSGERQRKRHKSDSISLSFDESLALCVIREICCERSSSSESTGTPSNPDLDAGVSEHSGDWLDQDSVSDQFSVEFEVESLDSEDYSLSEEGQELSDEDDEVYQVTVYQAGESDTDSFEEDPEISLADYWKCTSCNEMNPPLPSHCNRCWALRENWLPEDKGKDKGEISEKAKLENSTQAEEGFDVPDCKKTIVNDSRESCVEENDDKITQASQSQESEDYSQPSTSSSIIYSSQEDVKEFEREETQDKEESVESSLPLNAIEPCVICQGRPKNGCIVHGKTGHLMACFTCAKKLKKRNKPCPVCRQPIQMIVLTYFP
HIF-2a conf: HIF-2a inhibition, single concentration confirmation. shares compounds with HIF-2a block. 786-0 RCC cells, HIF-2a luciferase reporter luminescence, overnight. inhibition, % at 18.8 µM. actives 56% (n = 1,800);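 active means mean inhibition across four replicates of at least 40 percent at the single tested concentration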
HIF-1a counter: counter-screen for HIF-2a inhibitors: HIF-1a inhibition in MiaPaCa-2 cells. AID 651589. shares compounds with HIF-2a block. inhibition, % at 18.8 µM. actives 72% (n = 1,800). MiaPaCa-2 HIF-1a luciferase reporter, desferoxamine, overnight;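 active means mean inhibition of the reporter signal across four replicates at the single tested dose of 50% or more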
Numbers stand for hits; - = inactive; ? = inconclusive; . = not tested or not shown.

SMILES | HIF-2a block | Peg3 promoter | KKLEB cytotox | CF NFkB inh | TRPM1 prom inh | Shn3 inh set2 | HIF-2a conf | HIF-1a counter | others
COc1ccc(N(Cc2cc3ccccc3[nH]c2=O)S(=O)(=O)c2ccc(OC)cc2)cc1 | - | - | - | - | - | - | . | .
CCOC(=O)COc1c(Br)cc(/C=C2\SC(=O)N(CC(=O)N3CCCC3)C2=O)cc1OC | 49 | - | - | - | - | - | - | -
CCn1c(=O)c([N+](=O)[O-])c(Cl)c2ccccc21 | 91.7 | 108.5 | - | 67.2 | 94.0 | 96.4 | 94.4 | 105.6 | Mdm2-MdmX confirm=103.0
O=C1NC(Cc2ccccc2)c2nc3cc(F)ccc3c(=O)n2-c2cc3ccccc3cc21 (stereo not given) | - | - | - | - | . | - | . | .
COc1ccc2c(c1)[nH]c1c(=O)n(/N=C/c3ccc(OC)c(CN4CCCC4)c3)cnc12 | - | - | - | - | - | - | . | .
CC#CC[N+](C)(C)CCCCCCCCCCCC | 52 | 59 | - | - | 65 | - | - | 72
CCOc1ncccc1C(=O)Nc1ccc2c(c1)OCCCO2 | - | - | - | - | - | - | . | .
COc1ccc(CCN(C)C(=O)c2cc(-c3ccccc3)nc3ccc(C)cc23)cc1OC | - | - | - | - | - | - | . | .
COc1ccc([C@H]2C[C@H](n3cc(C4CC4)nn3)[C@@H](O)CN2C(=O)C2CCCCC2)cc1 | - | - | - | - | . | - | . | .
COc1cc(OC)nc(Nc2nc(C(N)Cc3ccc(C(F)(F)F)cc3)cs2)n1 (stereo not given) | 70 | 115 | - | - | . | - | - | 105
CSc1ccc(NC(=O)Nc2ccc(C(=O)NCC(=O)O)cc2)cc1 | - | - | - | - | - | - | . | .
CCc1ccc(OCC(=O)NC(NC(=S)Nc2ccccc2C)C(Cl)(Cl)Cl)cc1 (stereo not given) | 40.8 | 60.8 | - | - | - | - | - | 63.6
Cc1ccc(-c2nnn3c2nc(Cl)c2ccccc23)cc1 | - | - | - | - | - | - | . | .
Cc1cc(Cl)ccc1OCC(=O)Nc1ccncc1 | - | - | - | - | - | - | . | .
CC(C)[C@H](NC(=O)c1ccccc1Cl)C(=O)Nc1nc(-c2ccccn2)cs1 | - | - | - | - | - | - | . | .
Cc1ccc(C(=O)NC(=C(Cl)Cl)S(=O)(=O)c2ccccc2)cc1 | 89 | 79 | - | - | - | - | - | -
COc1ccc(OCc2cccc(C(=O)Nc3cc(C)on3)c2)cc1 | 66 | - | - | - | ? | - | 68 | -
CCS(=O)(=O)c1ncc(Cl)c(C(=O)Nc2ccc(C)cc2)n1 | 91.6 | 100.5 | -85.8 | 92.4 | 69.7 | - | 97.3 | 72.3 | Mdm2-MdmX confirm=101.2
COc1ccc(-n2nc3ccc(N)cc3n2)cc1 | 46 | - | - | - | . | - | 70 | -
CC(=O)Nc1ccc(/C(C)=N/Nc2nc(Nc3ccccc3)nc(N3CCOCC3)n2)cc1 | - | - | - | - | - | - | . | .
CC(C)(C)c1ccc(Cn2nnc3c(=O)[nH]c(C4CCCN(C(=O)c5cccs5)C4)nc32)cc1 (stereo not given) | 43 | - | - | - | - | - | - | 84
COc1cc(NC(=O)COc2cc(C)cc3oc(=O)cc(C)c23)cc(OC)c1OC | - | - | - | - | . | - | . | .
COc1ccc(CC(NC(C)=O)C(=O)NC2CCN(C(=O)Nc3ccccc3C)CC2)cc1OC (stereo not given) | - | - | - | - | - | - | . | .
Cc1ccc(N(CCC#N)C(=O)CCl)cc1C | - | - | - | - | - | - | . | . | Mdm2-MdmX confirm=103
Cc1cc(C)n(CCC(=O)N/N=C/c2c(O)ccc3ccccc23)n1 | - | 65 | - | - | ? | 97 | . | . | Mdm2-MdmX confirm=88
SMILES | HIF-2a block | Peg3 promoter | KKLEB cytotox | CF NFkB inh | TRPM1 prom inh | Shn3 inh set2 | HIF-2a conf | HIF-1a counter | others
Cc1ccc(C(=O)NCc2ccc3c(c2)OCO3)c(Cl)c1 | - | - | - | - | . | - | . | .
COCCn1c(C)cc(C2=NNC(=Nc3ccccc3F)SC2)c1C | 78 | - | - | - | 67 | - | - | 71 | Mdm2-MdmX confirm=80
CC(C)(C)c1ccc(SCCc2cccnc2)cc1 | - | - | - | - | - | - | . | .
Cc1ccc(C(=O)N[C@H](C(=O)N2CCN(c3ccccc3F)CC2)C(C)C)cc1 | - | - | - | - | - | - | . | .
O=C(CCCC(=O)c1ccccc1)NCc1ccccc1 | - | - | - | - | - | - | . | .
CCOc1ccc(-c2ccc(SCC(=O)Nc3nnc(CC)s3)nn2)cc1 | - | - | - | - | - | - | . | .
CC1=C/C(=N\OS(=O)(=O)c2ccccc2)C(C)=CC1=O | 64.8 | 106.5 | - | - | - | 93.5 | . | . | Mdm2-MdmX confirm=102.7
CC1Cc2ccccc2N1S(=O)(=O)c1cccc(C(=O)N2CCN(c3ncccn3)CC2)c1 (stereo not given) | - | - | - | - | - | - | . | . | Mdm2-MdmX confirm=100
CCOc1cccc2sc(N(CCCN(C)C)C(=O)c3ccc(S(=O)(=O)N4CCc5ccccc5C4)cc3)nc12 | - | - | - | - | - | - | . | .
CCOc1ccccc1C(O)C1=CC(=O)c2ccccc2C1=O (stereo not given) | - | - | - | - | - | - | . | .
Cc1cccc(CS(=O)(=O)c2ncc(Cl)c(C(=O)Nc3nnc(C(C)C)s3)n2)c1 | 82 | 106 | -87 | 92 | 76 | 95 | . | . | Mdm2-MdmX confirm=103
COc1ccccc1N(Cc1ccccc1)S(=O)(=O)c1cccc(C(=O)O)c1 | - | - | - | - | - | - | . | .
C#CCN(C[C@@H]1[C@@H](OC(=O)NCCCCCC)[C@@H](OC(=O)NCCCCCC)Cn2c(=O)ccc(=O)n21)S(=O)(=O)c1ccc(C)cc1 | 95 | 98 | -89 | 87 | . | - | 91 | 107
CC(OC(=O)CCN=C1NS(=O)(=O)c2ccccc21)C(=O)Nc1ccc(F)cc1 (stereo not given) | - | - | - | - | - | - | . | .
O=C(CSc1nnc(-c2ccc(Br)cc2)o1)Nc1cccc(C(=O)O)c1 | 63 | - | - | - | 88 | - | 63 | -
CC(C)CCNC(=O)C1CCC(=O)N1CCc1ccccc1 (stereo not given) | - | - | - | - | - | - | . | .
CC(C)COc1ccc(C(=S)N2CCCC2)cc1 | 57.4 | - | - | - | - | - | 57.5 | -
CCOc1ccc(OCc2cccc(C(=O)N/N=C/c3cccnc3)c2)cc1 | 71 | - | - | - | - | - | 90 | -
N#C/C(=C\c1ccc(-c2ccc(F)cc2)o1)C(=O)Nc1nc(-c2cccs2)cs1 | - | - | - | - | - | - | . | .
Cc1cnc(C(=O)OCC(=O)N(Cc2ccccc2)C(C)(C)C)cn1 | - | - | - | - | - | - | . | .

Source: PubChem BioAssay (several laboratories)
